# Experimental data published in PubChem BioAssay (NCATS).
# Results filed as inconclusive are left out. Where a call stands in place of a potency, no number is given. Active and inactive are the calls of the source. Calls follow the shape of the dose curve; as a rule, active = well fitted inhibition curve with a large enough effect; inconclusive = small, poorly fitted or top-dose-only effect; inactive = flat fitted curve, though single readings scatter. Where a SMILES comes first, the peptide text is derived from it. Bridges are numbered along the chain shown (N, C = ends). [ ]: non-standard residue; d: D form. The star is where a group is joined. ξ: configuration not given here. d(aThr) = C[C@@H](O)[C@@H](N)C(=O)O; ξThr(3R) = C[C@@H](O)C(N)C(=O)O; X3 = CC[C@@H](C)CCCCC(=O)*; dDab = NCC[C@@H](N)C(=O)O
# Experiment: P-glycoprotein substrates identified in KB-8-5-11 adenocarcinoma cell line, qHTS therapeutic library screen (AID 1346987); also: nearly all actives have a fitted effect of over 65% in size
# Details: KB-8-5-11 (P-gp overexpressing) viability, CellTiter-Glo, 72 h; series mostly up to 44.5 µM
# Outline: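 Human cervical adenocarcinoma KB-8-5-11 cells, selected in colchicine to over-express P-gp and assayed without it, were exposed for 72 h to titrated compounds. An ATP-based luminescent viability signal gave AC50.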
row,SMILES,Potency
1,O=C(NNCNNC(=O)c1ccncc1)c1ccncc1,inactive
2,CCCC(CCC)C(=O)OC1C[C@H]2CC[C@@H](C1)[N+]2(C)C (stereo partly drawn),inactive
3,O=C1[O][Bi][O]c2ccccc21,inactive
4,NC(N)=O,inactive
5,CC[C@H]1OC(=O)[C@H](C)[C@@H](O[C@H]2C[C@@](C)(OC)[C@@H](O)[C@H](C)O2)[C@H](C)[C@@H](O[C@@H]2O[C@H](C)C[C@H](N(C)C)[C@H]2O)[C@](C)(O)C[C@@H](C)CN(C)[C@H](C)[C@@H](O)[C@]1(C)O,inactive
6,CCC(=O)c1ccc2c(c1)N(CCCN1CCN(CCO)CC1)c1ccccc1S2,inactive
7,Cc1ccc(S(=O)(=O)NC(=O)N[C@@H](C)Cc2ccccc2)cc1,inactive
8,C[Se]CC[C@H](N)C(=O)O,inactive
9,COc1ccc([C@@H]2CC(=O)c3c(O)cc(O[C@@H]4O[C@H](CO[C@@H]5O[C@@H](C)[C@H](O)[C@@H](O)[C@H]5O)[C@@H](O)[C@H](O)[C@H]4O)cc3O2)cc1O,inactive
10,Cc1c(O)c(=O)ccn1C,inactive
11,CC(=O)OCC1=C(C(=O)O)N2C(=O)[C@@H](NC(=O)Cc3ccccc3)[C@H]2SC1,inactive
12,CCN(CC)CCOC[C@H]1O[C@@H](O)[C@H](OCCN(CC)CC)[C@@H](O)[C@@H]1O,inactive
13,Oc1ccc(/C=C/c2cc(O)cc(O)c2)cc1,inactive
14,CC1(C)[C@H]2CC[C@]1(C)[C@H](O)C2,inactive
15,CC1CC(OC(=O)C(O)c2ccccc2)CC(C)(C)C1 (stereo not drawn),inactive
16,NC(=O)[C@H]1O[C@@H](O)[C@H](O)[C@@H](O)[C@@H]1O,inactive
17,c1ccc2c(c1)OCC(CN1CCCCC1)O2 (stereo not drawn),inactive
18,CC[C@@H](C)CCCCC(=O)N[C@H](CCN)C(=O)N[C@@H](C(=O)N[C@H](CCN)C(=O)N[C@@H]1CCNC(=O)C([C@@H](C)O)NC(=O)[C@@H](CCN)NC(=O)[C@@H](CCN)NC(=O)[C@@H](CC(C)C)NC(=O)[C@@H](Cc2ccccc2)NC(=O)[C@@H](CCN)NC1=O)[C@@H](C)O (stereo partly drawn) (X3-[dDab][d(aThr)][dDab][dDab][dDab][dF][dL][dDab][dDab][ξThr(3R)]; lactam 4-C),inactive
19,CCCCCCCCCCCCCCCCCCCCCC(=O)Nc1ccn([C@@H]2O[C@H](CO)[C@@H](O)[C@@H]2O)c(=O)n1,inactive

row,SMILES,Potency
1,O=C1c2c(O)cccc2[C@H]([C@@H]2O[C@H](CO)[C@@H](O)[C@H](O)[C@H]2O)c2cc(CO)cc(O)c21,inactive
2,Cc1c(C)c2c(c(C)c1OC(=O)CCC(=O)O)CC[C@@](C)(CCC[C@H](C)CCC[C@H](C)CCCC(C)C)O2,inactive
3,O=C1N=C2SCCN2C(=O)C1Cc1ccc(Cl)cc1 (stereo not drawn),inactive
4,CCCCC,inactive
5,CCCCCCCCCCCCCCCCCC(=O)OCC(C)O (stereo not drawn),inactive
6,Cc1ncc(C[n+]2csc(CCOP(=O)(O)OP(=O)(O)O)c2C)c(N)n1,inactive
7,NCCO/C=C/[C@H](N)C(=O)O,inactive
8,CCCCCCCCCCCCCCCC(=O)OC[C@H](COP(=O)([O-])OCC[N+](C)(C)C)OC(=O)CCCCCCCCCCCCCCC,inactive
9,O=C(O)CCC/C=C\C[C@@H]1[C@@H](/C=C/[C@@H](O)COc2cccc(C(F)(F)F)c2)[C@H](O)C[C@@H]1O,inactive
10,O=C(O)/C=C/c1ccccc1,inactive
11,CC1(C)[C@@H]2CC[C@@]1(C)[C@H](OC(=O)CSC#N)C2,inactive
12,CCCCCCCCCCCC(=O)OCC(O)CO (stereo not drawn),inactive
13,O=C(O)c1cc(N=Nc2ccc(O)c(C(=O)O)c2)ccc1O,inactive
14,NC[C@@H]1CC[C@@H](N)[C@@H](O[C@H]2[C@H](O)[C@@H](O[C@H]3O[C@H](CO)[C@@H](O)[C@H](N)[C@H]3O)[C@H](N)C[C@@H]2N)O1,inactive
15,CN1CCc2c(c3ccccc3n2Cc2ccccc2)C1,inactive
16,CC(=O)N[C@@H]([C@@H](O)[C@H](O)[C@H](O)CO)[C@@H](O)CC(=O)C(=O)O,inactive
17,CC12CCC(C1)C(C)(C)C2=O (stereo not drawn),inactive
18,CCOC(=O)[C@H](CS)NCCN[C@@H](CS)C(=O)OCC,inactive
19,CCOC(=S)SSC(=S)OCC,inactive
